Test results as given in publication PMC10726135, “HNF4α isoforms regulate the circadian balance between carbohydrate and lipid metabolism in the liver”.
Over roughly 18,000 sequences, “log2 normalized intensity” has its median near 0.36; the highest 2% begin near 7.3. This is one part of a sample in which the highest values are shown more often than they occur.

What follows are sequences tested against T1, HNF4alpha8 (COS-7 nuclear extract) (Homo sapiens, UniProt P41235-5 1-452) (assay: protein-binding microarray; COS-7 nuclear extract on double-stranded Agilent 4x180k PBM; binding buffer, salt, pH and temperature not given in the material; high values mean tight binding). Details: chain copies: 2; label: 3' end of strand 1 on the slide; dsDNA, one strand shown.
T1 sequence: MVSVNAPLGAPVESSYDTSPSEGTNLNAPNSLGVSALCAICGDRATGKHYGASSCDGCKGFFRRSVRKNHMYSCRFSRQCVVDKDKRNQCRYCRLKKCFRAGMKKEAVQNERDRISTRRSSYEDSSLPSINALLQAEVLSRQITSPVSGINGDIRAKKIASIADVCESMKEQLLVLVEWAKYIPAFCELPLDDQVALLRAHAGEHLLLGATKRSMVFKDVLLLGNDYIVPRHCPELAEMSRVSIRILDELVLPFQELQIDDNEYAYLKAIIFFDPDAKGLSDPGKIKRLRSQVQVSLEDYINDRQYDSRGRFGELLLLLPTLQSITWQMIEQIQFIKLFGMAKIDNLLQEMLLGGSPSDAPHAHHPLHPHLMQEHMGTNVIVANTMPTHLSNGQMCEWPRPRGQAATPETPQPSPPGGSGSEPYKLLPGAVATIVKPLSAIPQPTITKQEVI
Method in brief: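 Binding signal was defined as the normalized, background-corrected gProcessedSignal reported by Agilent software. It came from nuclear extracts of COS-7 cells transiently transfected with a human HNF4α isoform expression vector, applied to a custom Agilent SurePrint G3 4x180k array. That array held ~44,000 test sequences in quadruplicate as double-stranded ~60-nt oligonucleotides, and bound HNF4α was imaged at 2-µm resolution on an Agilent G2565CA scanner.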

First: GGGCCCAGGGTTCTCTGTGACCTTTGGAAGGCCTAGGGAGATTAGAGTATCGGTCGA
Second: TGACTACCAGGTTCTGTACTTTGGAACCTGGCCTAGGGAGATTAGAGTATCGGTCGA
The binding signal of the first is higher: 9.36 log2 normalized intensity for the first, 7.01 log2 normalized intensity for the second.

First: GAGGTGGGCCCAGGGTTCTCTGTGACCTTTGCCTAGGGAGATTAGAGTATCGGTCGA
Second: CTGCCCTTCTGACCTCCCAGGGATACTGTGGCCTAGGGAGATTAGAGTATCGGTCGA
The binding signal of the first is higher: 7.62 log2 normalized intensity for the first, 2.99 log2 normalized intensity for the second.

First: TGGAGCATGACCCTTTGCAGGTGGGAGAGGGCCTAGGGAGATTAGAGTATCGGTCGA
Second: TTCTCTGTGACCTTTGGAAGGTGGGGGAGGGCCTAGGGAGATTAGAGTATCGGTCGA
The binding signal of the first is lower: 0.928 log2 normalized intensity for the first, 4.92 log2 normalized intensity for the second.

Going from “GTAAGCACAAAGTACAGCTTTTTGTTTGTGGCCTAGGGAGATTAGAGTATCGGTCGA” to “AAACATCAAGGAAGAGAACTCCCTATCCCCGCCTAGGGAGATTAGAGTATCGGTCGA”, the binding signal falls from 2.02 log2 normalized intensity to 1.36 log2 normalized intensity.

First: GATAGATATGTTGAAGTGACTAAATGAGAAGCCTAGGGAGATTAGAGTATCGGTCGA
Second: GTACTTAAAAATGCCTTTCATCTTTGAGAAGCCTAGGGAGATTAGAGTATCGGTCGA
The binding signal of the first is lower: -0.611 log2 normalized intensity for the first, 0.583 log2 normalized intensity for the second.

Going from “GTGTCAACATGGACTTTGTTGTTTGCCTCTGCCTAGGGAGATTAGAGTATCGGTCGA” to “CCCTCCCTAAATCCAGAGGTATTTGGCCCAGCCTAGGGAGATTAGAGTATCGGTCGA”, the binding signal falls from 4.08 log2 normalized intensity to 1.83 log2 normalized intensity.

First: TTCCCCTCCCTTCCACCTTTGCCCTCCAAAGCCTAGGGAGATTAGAGTATCGGTCGA
Second: TTGCCATGACCTTTGAAGCCCAGAACACTCGCCTAGGGAGATTAGAGTATCGGTCGA
The binding signal of the first is higher: 6.42 log2 normalized intensity for the first, 4.51 log2 normalized intensity for the second.

Compared with “AGAAGCCACTGCGACCTTTGCCCTCCCTAAGCCTAGGGAGATTAGAGTATCGGTCGA”, “ACCGGCAGAGAGAAGCCACTGCGACCTTTGGCCTAGGGAGATTAGAGTATCGGTCGA” is lower in binding signal: 8.33 log2 normalized intensity for the first, 5.59 log2 normalized intensity for the second.

First: CTTTGCCCTCCCTAAATCCAGAGGTATTTGGCCTAGGGAGATTAGAGTATCGGTCGA
Second: CAGAGAGAAGCCACTGCGACCTTTGCCCTCGCCTAGGGAGATTAGAGTATCGGTCGA
The binding signal of the first is lower: 2.04 log2 normalized intensity for the first, 10 log2 normalized intensity for the second.

Compared with “CTTCTCCGCGGCGGGCCCTCGACCTTTGCCGCCTAGGGAGATTAGAGTATCGGTCGA”, “TCACAACCTCCCTTTGAAGGAGCCACTGGTGCCTAGGGAGATTAGAGTATCGGTCGA” is lower in binding signal: 5.8 log2 normalized intensity for the first, -0.869 log2 normalized intensity for the second.

Compared with “TCAGCCTTCTCCGCGGCGGGCCCTCGACCTGCCTAGGGAGATTAGAGTATCGGTCGA”, “CCACTGCGACCTTTGCCCTCCCTAAATCCAGCCTAGGGAGATTAGAGTATCGGTCGA” is higher in binding signal: 0.757 log2 normalized intensity for the first, 7.84 log2 normalized intensity for the second.

Compared with “CCGCGGCGGGCCCTCGACCTTTGCCCTCCAGCCTAGGGAGATTAGAGTATCGGTCGA”, “ACCCACCCACCTATGTCCTTATCCTCATTGGCCTAGGGAGATTAGAGTATCGGTCGA” is lower in binding signal: 9.76 log2 normalized intensity for the first, 0.831 log2 normalized intensity for the second.

Going from “CTCACCAGTGGGCCCAGAGCACAACCTTTGGCCTAGGGAGATTAGAGTATCGGTCGA” to “TATTCAGTCCCCCATCCCAGAGGTCAAACTGCCTAGGGAGATTAGAGTATCGGTCGA”, the binding signal rises from 1.42 log2 normalized intensity to 5.57 log2 normalized intensity.

First: GGAATTTGGACTTCAGCCCAGGCTGATTATGCCTAGGGAGATTAGAGTATCGGTCGA
Second: CAGCAAGCATTAATCCCTGAGCCTGGACCTGCCTAGGGAGATTAGAGTATCGGTCGA
The binding signal of the first is higher: 4.7 log2 normalized intensity for the first, 2.58 log2 normalized intensity for the second.

Going from “GCGCATCGGGCGCCAGCGCCCCCGTGTGGCGCCTAGGGAGATTAGAGTATCGGTCGA” to “GACCAGCGTGTGGCGCCATTTCAGGTCCACGCCTAGGGAGATTAGAGTATCGGTCGA”, the binding signal rises from 1.2 log2 normalized intensity to 1.74 log2 normalized intensity.

Going from “AATACTCCAGTCATTGTACAAACACATACCGCCTAGGGAGATTAGAGTATCGGTCGA” to “CTCTTAGTATTACCATGTCCTGTGATTAAGGCCTAGGGAGATTAGAGTATCGGTCGA”, the binding signal rises from -0.533 log2 normalized intensity to 1.16 log2 normalized intensity.

Going from “TGGGCCAGGTATTTGGACTTTTTGTAGTTTGCCTAGGGAGATTAGAGTATCGGTCGA” to “CCCTGACCAAGGGTCATGCTGGTCTCCTTGGCCTAGGGAGATTAGAGTATCGGTCGA”, the binding signal falls from 3.34 log2 normalized intensity to 2.46 log2 normalized intensity.

Compared with “GTTCAAACTTTATTTGATGATGAAGCAACAGCCTAGGGAGATTAGAGTATCGGTCGA”, “CAATAAGCAATACATTGAACTTTGAACACCGCCTAGGGAGATTAGAGTATCGGTCGA” is higher in binding signal: 0.662 log2 normalized intensity for the first, 7.99 log2 normalized intensity for the second.

First: AGCAATACATTGAACTTTGAACACCTCTTCGCCTAGGGAGATTAGAGTATCGGTCGA
Second: TTGTTCAATAAGCAATACATTGAACTTTGAGCCTAGGGAGATTAGAGTATCGGTCGA
The binding signal of the first is lower: 6.54 log2 normalized intensity for the first, 8.23 log2 normalized intensity for the second.

Compared with “AAGCAAACAAAACACGGACTTTGAAGCTCCGCCTAGGGAGATTAGAGTATCGGTCGA”, “TTTTCAACATATACTTTGAACTTGTTTTTTGCCTAGGGAGATTAGAGTATCGGTCGA” is lower in binding signal: 3 log2 normalized intensity for the first, 2.56 log2 normalized intensity for the second.

Going from “GGCAGTCGTGATAGTGACCACCTGGTGGACGCCTAGGGAGATTAGAGTATCGGTCGA” to “GTTGAGAACTGAGTTTAGAATTTGAACTATGCCTAGGGAGATTAGAGTATCGGTCGA”, the binding signal rises from 1.42 log2 normalized intensity to 3.68 log2 normalized intensity.

First: AGTTCAATTTCCAACAAATGAAACTAAAGGGCCTAGGGAGATTAGAGTATCGGTCGA
Second: CGCTCCCCGACCTCCTGCTGCAGCTCTGGGGCCTAGGGAGATTAGAGTATCGGTCGA
The binding signal of the first is lower: -0.972 log2 normalized intensity for the first, -0.577 log2 normalized intensity for the second.

First: TGTTTATCAGAGCAAAGTTCAATTTCCAACGCCTAGGGAGATTAGAGTATCGGTCGA
Second: TATTTGGATAATGTGCCCTTTGTACCTGGGGCCTAGGGAGATTAGAGTATCGGTCGA
The binding signal of the first is lower: 4.31 log2 normalized intensity for the first, 7.72 log2 normalized intensity for the second.

Going from “ATGTGCCCTTTGTACCTGGGGCAAACATCAGCCTAGGGAGATTAGAGTATCGGTCGA” to “GGATAATGTGCCCTTTGTACCTGGGGCAAAGCCTAGGGAGATTAGAGTATCGGTCGA”, the binding signal rises from 5.3 log2 normalized intensity to 5.83 log2 normalized intensity.

Going from “TCAAATATTTGGATAATGTGCCCTTTGTACGCCTAGGGAGATTAGAGTATCGGTCGA” to “ATGCTTCAAATATTTGGATAATGTGCCCTTGCCTAGGGAGATTAGAGTATCGGTCGA”, the binding signal falls from 7.39 log2 normalized intensity to 3.92 log2 normalized intensity.

Compared with “GTCAAACAAAAGAAAATGTGCCCTTTGGACGCCTAGGGAGATTAGAGTATCGGTCGA”, “CAATCAGCCTTAGGTATGCCCCATGGTAAGGCCTAGGGAGATTAGAGTATCGGTCGA” is lower in binding signal: 7.26 log2 normalized intensity for the first, 1.49 log2 normalized intensity for the second.

Compared with “GAATTCCATCCCAGGTCCACAGTGCACATTGCCTAGGGAGATTAGAGTATCGGTCGA”, “AAGGACAAAGGTCATGTTTTCAAACAATGAGCCTAGGGAGATTAGAGTATCGGTCGA” is higher in binding signal: 2.26 log2 normalized intensity for the first, 5.49 log2 normalized intensity for the second.

Sequence “CTGCTGGTTTTTGTCAAAGATAGTTGTAGTGCCTAGGGAGATTAGAGTATCGGTCGA” has a binding signal of 1.62 log2 normalized intensity.
